The values below come from the supplement of paper PMC9950053.

Counter-ions that a name gives are not always drawn.

This test relates to Danio rerio larvae (5 dpf). Nature of the test: combined optomotor response (time in upper well half, down vs up moving lines, periods 7-14) minus DMSO control (percentage points); higher = stronger optomotor response than DMSO larvae. Conditions: 10 µM; exposure time: 3 h pre-incubation + 3 h imaging.
Take `C=CCN1C[C@H](C(=O)N(CCCN(C)C)C(=O)NCC)C[C@@H]2c3cccc4[nH]cc(c34)C[C@H]21` [Cabergoline]: the combined optomotor response is -6.92.
With `C=C1C[C@@H]2[C@H](CC[C@]3(C)C(=O)CC[C@@H]23)[C@@]2(C)C=CC(=O)C=C12` [Exemestane] the figure was 3.71.
With `CC[C@@H](C(N)=O)N1CCCC1=O` [Levetiracetam], the combined optomotor response came out at 7.27.
With `CC(O)(CS(=O)(=O)c1ccc(F)cc1)C(=O)Nc1ccc(C#N)c(C(F)(F)F)c1` (stereo unspecified) [Bicalutamide] the figure was 0.551.
As to `N[C@@H]1C[C@H]1c1ccccc1` [Tranylcypromine hydrochloride], the combined optomotor response was found to be 9.38.
In the case of `CN1C[C@H](C(=O)N[C@]2(C)O[C@@]3(O)[C@@H]4CCCN4C(=O)[C@H](Cc4ccccc4)N3C2=O)C[C@@H]2c3cccc4[nH]cc(c34)C[C@H]21` [Dihydroergotamine mesylate], the combined optomotor response was 13.2.
Take `Cc1cccc([C@H](C)c2c[nH]cn2)c1C` [Dexmedetomidine hydrochloride]: the combined optomotor response was -11.4.
Take `O=c1[nH]c2ccccc2n1C1CCN(CCCC(c2ccc(F)cc2)c2ccc(F)cc2)CC1` [Pimozide]: the combined optomotor response was -11.
As for `COc1cc2c(cc1OC)C1CC(=O)C(CC(C)C)CN1CC2` (stereo unspecified) [Tetrabenazine], the combined optomotor response was -0.321.
With `CCN(C)C(=O)Oc1cccc([C@H](C)N(C)C)c1` [Rivastigmine tartrate] the figure was 4.19.
With `CC(C)C[C@H]1C(=O)N2CCC[C@H]2[C@]2(O)O[C@](NC(=O)[C@@H]3C=C4c5cccc6[nH]c(Br)c(c56)C[C@H]4N(C)C3)(C(C)C)C(=O)N12` [Bromocriptine mesylate] the figure was -10.1.
